Each structure is given as a SMILES string. Records with an inconclusive call do not appear. Activity calls are given as the source filed them. The calls were made as follows: active = hit-call score of the fitted dose curve at least 0.9, where 1 is the maximum; inconclusive = response in the unintended direction; inactive = score below 0.9.

This test can be described thus: Tanguay_ZF_120hpf_AXIS_legacy: (Legacy) Oregon State University Tanguay Lab 120 Hour Post-fertilization zebrafish Assay for Body Axis Malformation (AID 2283635).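 As to AC50: potency for an increased fraction of larvae scored with body axis malformation.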 The method, then:
Tanguay_ZF_120hpf_legacy is a whole embryo, multiplexed endpoint assay using zebrafish larvae exposed for 120 hours post fertilization on a 96-well plate.Tanguay_ZF_120hpf_AXIS_legacy is one of one assay component(s) measured or calculated from the Tanguay_ZF_120hpf_legacy assay. It is designed to make measurements of zebrafish development as detected with brightfield microscopy of developing zebrafish embryos.Data from the assay component Tanguay_ZF_120hpf_AXIS_legacy was analyzed into 1 assay endpoints. This assay endpoint, Tanguay_ZF_120hpf_AXIS_legacy, was analyzed in the positive analysis fitting direction relative to DMSO as the negative control and baseline of activity. Using a type of morphology reporter, gain-of-signal activity can be used to understand changes in developmentals as they relate to the whole embryo. To generalize the intended target to other relatable targets, this assay endpoint is annotated to the zebrafish development intended target family, where the subfamily is body axis morphogenesis.
Zebrafish husbandry: Tropical 5D wild-type adult zebrafish were housed in at an approximate density of 1000 per 100 gallon tank at the Sinnhuber Aquatic Research Laboratory, Oregon State University, Corvallis, OR. Each tank was kept at standard laboratory conditions of 28C on a 14-h light/10-h dark photoperiod in fish water consisting of reverse osmosis water supplemented with a commercially available salt (Instant Ocean). Spawning funnels were placed into the tanks the night prior, and embryos were collected and staged. To increase bioavailability, the chorion was enzymatically removed using pronase (63.6mg/ml, >/= 3.5U/mg, Sigma-Aldrich: P5147) at 4 hours post fertilization (hpf) using a custom automated dechorionator.Chemical exposures: Six hpf dechorionated embryos were placed 1 embryo per well in a 96-well plate prefilled with 90 ul of EM using automated embryo placement systems (AEPS). Ten microliters of each row of dilution plate 2 was added to 2 exposure plates. The final DMSO concentration used was 0.64% (vol/vol). Thirty-two embryos were also exposed to 5uM trimethyltin chloride (positive control). Plates were sealed to prevent evaporation and foil covered to reduce light exposure and kept in a 28C incubator. Embryos were statically exposed until 120 hpf. At 24 hpf, embryos were assessed for photomotor response using a custom photomotor response analysis tool (PRAT) and for developmental toxicity endpoints (MO24: mortality at 24 hpf, DP: developmental progression, SM: spontaneous movement, and NC: notochord distortion). At 120 hpf, locomotor activity was measured using Viewpoint Zebralab and assessed for 18 endpoints. Zebrafish acquisition and analysis program (ZAAP), a custom program designed to inventory, acquire, and manage zebrafish data, was used to collect developmental endpoints as either present or absent (i.e., binary responses were recorded). If mortality occurred for an embryo (at either 24 or 120 hpf), the non-mortality endpoints were not measured.
Turning to `OC12N=C(c3ccccc3)SC1Cc1cc(Cl)ccc12` (stereo not given), the concentration at half-maximal activity (AC50) was 50 µM (active).

`COc1cccc([C@H](O)C2CCN(CCc3ccc(F)cc3)CC2)c1OC`: the half-maximal activity concentration (AC50) is 34 µM (active).

Take `CC(C)(O)c1ccc(CNC(=O)c2cccnc2Oc2ccc3nonc3c2)cc1`: the compound was called inactive.

As for `O=CCCCC=O`, the result was inactive.

As for `CCCCOC(=O)CC(CC(=O)OCCCC)(OC(C)=O)C(=O)OCCCC`, the outcome was inactive.

For the compound `C[C@]12CC[C@@H]3c4ccc(O)cc4CC[C@H]3[C@@H]1CCC2=O`, the outcome was inactive.

On to `CCCOC(=O)c1cc(O)c(O)c(O)c1`, for which the compound was called inactive.

As to `CCN(CC)C(=O)c1cc(S(=O)(=O)Cc2ccccc2)c(N2CCC(c3ccccc3)CC2)cc1N(CC)CCN(C)C`, the half-maximal activity concentration (AC50) was 18.2 µM (active).

Regarding `Cc1ccc(C(C)C)cc1`, the result was inactive.

With `O=C(OCCCCCCOC(=O)c1ccccc1)c1ccccc1`, the result was inactive.

As to `Cc1c2ccccc2c(C)c2c1ccc1ccccc12`, the call was inactive.

With `CC[C@@H]1C[C@H](N(Cc2cc(C(F)(F)F)cc(C(F)(F)F)c2)C(C)=O)c2cc(C(F)(F)F)ccc2N1C(=O)OC(C)C`, the compound was classed as inactive.

Consider `CCCCCCCCN(C)CCCCCCCC`, for which the call was inactive.

Take `Cc1occc1C(=O)Nc1ccc(C(=O)N2CCC(F)(F)/C(=C\C(=O)N3CCC(N4CCCCC4)CC3)c3ccccc32)cc1`: the outcome was inactive.

With `CCCC(=O)OCCC(C)C`, the result was inactive.

With `CN1C(=O)N(c2ccccc2Br)Cc2cnc(Nc3ccc4c(c3)OCC(CO)O4)nc21` (stereo not given), the AC50 was 2.03 µM (active).

As for `CCCCCCCCCCCO`, the call was inactive.

`Cc1cc2c(cc1C(F)(F)F)N(C(=O)Nc1ccc(Oc3cccnc3C)nc1)CC2`: the result was inactive.

For `O=C1CCC(C2CCCCC2)CC1`, the compound was called inactive.

In the case of `CN(C[C@@H](CC[N+]12CCC(C3CCCCC3)(CC1)CC2)c1ccc(Cl)c(Cl)c1)C(=O)c1cc(C(F)(F)F)cc(C(F)(F)F)c1`, the call was inactive.

Turning to `CC1=CC(=O)/C(=C(/C)O)C(=O)O1`, the compound was called inactive.

`O=C1O[C@H]([C@@H](O)CO)C(O)=C1O`: the compound was classed as inactive.

Regarding `CO[C@H]1/C=C/O[C@@]2(C)Oc3c(C)c(O)c4c(O)c(c(/C=N/N5CCN(C)CC5)c(O)c4c3C2=O)NC(=O)/C(C)=C\C=C\[C@H](C)[C@H](O)[C@@H](C)[C@@H](O)[C@@H](C)[C@H](OC(C)=O)[C@@H]1C`, the compound was classed as inactive.

`CC(=O)N1CCN(c2ccc(OC[C@H]3CO[C@](Cn4ccnc4)(c4ccc(Cl)cc4Cl)O3)cc2)CC1`: the outcome was inactive.

Turning to `C[C@]12CC[C@@H]3c4ccc(O)cc4CC[C@H]3[C@@H]1CC[C@H]2O`, the result was inactive.

Turning to `CN(C)c1ccc(C(=C2C=CC(=[N+](C)C)C=C2)c2ccc(N(C)C)cc2)cc1`, the compound was classed as inactive.

Regarding `CCCCCCCCOC(=O)c1cc(O)c(O)c(O)c1`, the result was inactive.

As for `c1ccc2n[nH]nc2c1`, the compound was called inactive.

As for `Clc1cc(Cl)c2c(c1)N=C1CCCCCN1C2`, the AC50 is 7.43 µM (active).

Turning to `Cc1ncc(CO)c(CO)c1O`, the result was inactive.

With `CN1C(=O)CC[C@H]1c1cccnc1`, the result was inactive.

For `O=c1c(-c2ccc(O)cc2)coc2cc(O)cc(O)c12`, the outcome was inactive.

For `Cc1cn([C@H]2C[C@H](N=[N+]=[N-])[C@@H](CO)O2)c(=O)[nH]c1=O`, the outcome was inactive.

`CCCCCCCC[Si](OCC)(OCC)OCC`: the call was inactive.

On to `COc1cc(C(=O)NC2CCN(C)CC2)ccc1Nc1ncc2c(n1)N(C1CCCC1)CC(F)(F)C(=O)N2C`, for which the AC50 was 9.69 µM (active).

In the case of `COc1ccc2cc(S(=O)(=O)N[C@H](CC(=O)N[C@H](Cc3ccc(CN4[C@H](C)CCC[C@@H]4C)cc3)C(=O)N(C)C(C)C)c3ccc4c(c3)OCO4)ccc2c1`, the compound was called inactive.

On to `CCCCOC(=O)c1ccc(O)cc1`, for which the AC50 was 45.1 µM (active).

Consider `O=C=NCCCCCCN=C=O`, for which the compound was called inactive.

Turning to `CN(C)C(=O)C1(N2CCCCC2)CCN(CC[C@@]2(c3ccc(Cl)c(Cl)c3)CN(C(=O)c3ccccc3)CCO2)CC1`, the call was inactive.

In the case of `Cc1ccc2oc(CN(Cc3ccccc3)C(=O)Nc3c(F)cc(F)cc3F)c(-c3ccc(Cl)cc3)c2c1`, the compound was called inactive.

Values taken from PubChem BioAssay (EPA / NIEHS).
